Our source for the composite z-score and z-score values is PubChem BioAssay.

Calls of active or inactive are those of the source. Unless noted, the rule behind the calls is not given here.

A short description of test [1]: anti-His antibody binders, primary screen, artefact control for SMM control protein annotation, biochemical, small-molecule microarray, 635 nm fluorescence (AID 1128).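 Note: score merges feature fluorescence with signal-to-noise for each printed compound spot.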 As to conditions: anti-His Alexa647 antibody binding, higher = more signal.
In test [2] the test system is Human papillomavirus type 1a E7 protein (residues 1-88). In words: HPV1a E7 small-molecule binders, primary screen, biochemical, small-molecule microarray, residues 1-88, 635 nm (AID 1129). As to conditions: small-molecule microarray binding, fluorescence 635 nm; higher = more signal.
In test [3] the target is Focal adhesion kinase 1 (Homo sapiens) (UniProt Q05397). In words: small-molecule microarray binders of FAK, primary screen, biochemical, 635/667 nm fluorescence, BSA, DTT (AID 1130).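 Note: composite of spot emission at 667 nm and signal to noise over triplicate slides.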 As to conditions: PTK2 binding, 635 nm fluorescence, higher = more signal.
Test [4] deals with Fibrinogen (Alexa647-labelled). Nature of the test: fibrinogen binders on compound microarrays, profiling panel, artefact control for SMM control-protein annotation, biochemical, small-molecule microarray, 635/667 nm fluorescence (AID 1131).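 Note: z-score merges 667 nm fluorescence with per-spot signal-to-noise over triplicate slides.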 As to conditions: fibrinogen-A647 binding fluorescence, higher = more signal.
Test [5] has as its target Follistatin (Homo sapiens) (UniProt P19883). In words: follistatin binders on small-molecule microarrays, primary screen, biochemical, small-molecule microarray, 635/667 nm fluorescence (AID 1132). As to conditions: FST binding, 635 nm fluorescence, higher = more signal.
In test [6] the target is Fibroblast growth factor 2 (Homo sapiens) (UniProt P09038). Nature of the test: FGF2 binders on small-molecule microarrays, primary screen, biochemical, small-molecule microarray, 635/667 nm fluorescence (AID 1133). As to conditions: small-molecule microarray binding, FGF2, fluorescence 635/667; higher = more signal.
A short description of test [7]: mitochondrial membrane potential change in A549 cells, profiling panel, cell-based, JC-1 fluorescence, basal, 24 h, 100 nL (AID 1138).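 Note: A549 lung adenocarcinoma cells under basal conditions with no added stimulus; test concentration not given here.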 As to conditions: higher = more signal.
Another test relates to Lefty1. In words: Lefty1 binders on small-molecule microarrays, primary screen, biochemical, small-molecule microarray, 635/667 nm fluorescence (AID 1139). As to conditions: small-molecule microarray binding, fluorescence 635/667; higher = more signal.
For test [8], the system named is wheat germ agglutinin (Triticum aestivum), Alexa647-labelled. In words: wheat germ agglutinin binders on compound microarrays, profiling panel, artefact control for SMM control-protein annotation, biochemical, small-molecule microarray, 635/667 nm fluorescence (AID 1140).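 Note: score merges 667 nm feature emission with signal to noise over triplicate slides.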 As to conditions: WGA-A647 binding, 635 nm fluorescence, higher = more signal.
The target in test [9] is Luciferin 4-monooxygenase (Photinus pyralis) (UniProt P08659). Nature of the test: firefly luciferase enzyme inhibitors, primary screen, biochemical, luminescence, purified enzyme, 2006 set (AID 1141).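 Note: cell-free assay with purified firefly luciferase at 100 ng per well in PBS; test concentration not given here.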 As to conditions: SteadyGlo luminescence, 30 min, higher = more signal, called active from +8 up or from −8 down.
The subject of test [10] is Wnt5a (protein binding on small-molecule microarray). In words: Wnt5a binders on small-molecule microarray, primary screen, biophysical, 635/667 nm fluorescence (AID 1142).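 Note: fluorescence read at 667 nm with signal to noise per printed feature.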 As to conditions: 635 nm fluorescence, higher = more signal.
A short description of test [11]: cell viability in Huh7 cells, primary screen, cytotoxicity control for HCV replication inhibitor project, CellTiter-Glo luminescence, basal, 48 h (AID 1143).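 Note: Huh7 hepatoma cells carrying a hepatitis C replication reporter with no stimulus; test concentration not given here.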 As to conditions: Huh7 HCV replicon, higher = more signal, called active from +8 up or from −8 down. In general terms: In ATP-based viability assays light output follows the ATP content of the culture.
The nature of test [12]: P. aeruginosa biofilm formation inhibitors, primary screen, PAO1 strain, BacTiter-Glo luminescence, LB-PBS (AID 1144). As to conditions: 12 h, higher = more signal.
A short description of test [13]: CREB reporter modulators without forskolin, primary screen, cell-based, PC12, CRE-LacZ reporter, unstimulated (AID 1145). As to conditions: no forskolin, luminescence, 4.5 h, higher = more signal, called active from +8 up or from −8 down.
Test [14] can be described thus: CREB reporter modulators under forskolin, primary screen, cell-based, PC12, CRE-LacZ reporter, forskolin-stimulated (AID 1146).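 Note: PC12 cells with 6xCRE LacZ reporter stimulated by forskolin 10 µM; beta-galactosidase reporter signal reflecting CREB driven transcription.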 As to conditions: luminescence, 4.5 h, higher = more signal, called active from +8 up or from −8 down.
Test [15] concerns the target Streptavidin (Streptomyces avidinii) (UniProt P22629). In words: streptavidin binders on small-molecule microarray, primary screen, artefact control for SMM compound annotation, biophysical, 635/667 nm fluorescence (AID 1147).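 Note: signal reflects streptavidin binding to arrayed compounds as a control protein.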 As to conditions: streptavidin binding, higher = more signal.
The nature of test [16]: small-molecule binders of probe aInhba, primary screen, biochemical, small-molecule microarray, 635/667 nm fluorescence (AID 1148).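 Note: score merges 667nm spot fluorescence with signal-to-noise for antibody binding to printed compounds.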 As to conditions: higher = more signal.
The target of test [17] is Torsin-1A (Homo sapiens) (UniProt O14656). Nature of the test: torsin A binders from cell lysate, primary screen, small-molecule microarray, wild-type, 635/667 nm (AID 1149). As to conditions: COS7 hTOR1A-WT lysate, 635 nm fluorescence, higher = more signal.
Test [18] shares this target. In words: small-molecule binders of mutant TOR1A in lysate, primary screen, cell lysate, small-molecule microarray, COS7 lysate, 635/667 nm fluorescence (AID 1150).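 Note: score pools 667 nm emission and signal to noise measuring lysate protein binding.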 As to conditions: COS7 hTOR1A mutant lysate, 635 nm fluorescence, higher = more signal.
The test system of test [19] is Sonic hedgehog protein (Shh). Nature of the test: small-molecule binders of Shh protein, primary screen, biochemical, small-molecule microarray, 635/667 nm fluorescence (AID 1151).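 Note: Shh protein binding to compounds spotted on small-molecule microarray slides; score combines spot fluorescence intensity with signal-to-noise across triplicate slides.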 As to conditions: small-molecule microarray binding, 635 nm fluorescence; higher = more signal.

Sequence of Focal adhesion kinase 1 (Homo sapiens) (Q05397 whole entry, looked up): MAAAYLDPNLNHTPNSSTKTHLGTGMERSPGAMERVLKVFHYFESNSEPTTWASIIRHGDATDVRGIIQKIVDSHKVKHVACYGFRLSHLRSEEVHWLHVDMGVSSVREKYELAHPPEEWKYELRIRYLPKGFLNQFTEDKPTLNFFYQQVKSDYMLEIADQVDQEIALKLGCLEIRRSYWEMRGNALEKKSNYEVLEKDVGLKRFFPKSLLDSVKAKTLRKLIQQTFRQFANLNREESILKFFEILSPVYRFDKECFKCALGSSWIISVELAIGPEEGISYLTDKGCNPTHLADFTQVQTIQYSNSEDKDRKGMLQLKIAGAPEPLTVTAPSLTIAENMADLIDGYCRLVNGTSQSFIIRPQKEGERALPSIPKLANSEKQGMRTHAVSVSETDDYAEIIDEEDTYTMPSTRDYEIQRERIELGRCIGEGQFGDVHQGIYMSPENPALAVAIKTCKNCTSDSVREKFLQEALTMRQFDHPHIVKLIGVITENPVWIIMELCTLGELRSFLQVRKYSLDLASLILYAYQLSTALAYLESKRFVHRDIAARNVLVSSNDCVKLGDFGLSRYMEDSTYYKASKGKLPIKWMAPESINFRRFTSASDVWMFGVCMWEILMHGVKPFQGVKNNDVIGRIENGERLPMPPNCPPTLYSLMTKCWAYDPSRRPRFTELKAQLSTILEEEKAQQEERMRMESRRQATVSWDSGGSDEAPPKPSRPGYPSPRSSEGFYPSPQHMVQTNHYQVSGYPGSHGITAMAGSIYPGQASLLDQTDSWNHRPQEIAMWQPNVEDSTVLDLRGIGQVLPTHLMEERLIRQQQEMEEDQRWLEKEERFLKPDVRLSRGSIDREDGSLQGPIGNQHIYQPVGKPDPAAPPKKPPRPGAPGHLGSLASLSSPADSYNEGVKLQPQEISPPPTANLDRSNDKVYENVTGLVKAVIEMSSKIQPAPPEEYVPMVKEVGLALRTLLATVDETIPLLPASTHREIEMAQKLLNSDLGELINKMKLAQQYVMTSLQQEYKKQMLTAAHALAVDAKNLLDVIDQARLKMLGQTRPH
Sequence of Fibroblast growth factor 2 (Homo sapiens) (P09038 whole entry, looked up): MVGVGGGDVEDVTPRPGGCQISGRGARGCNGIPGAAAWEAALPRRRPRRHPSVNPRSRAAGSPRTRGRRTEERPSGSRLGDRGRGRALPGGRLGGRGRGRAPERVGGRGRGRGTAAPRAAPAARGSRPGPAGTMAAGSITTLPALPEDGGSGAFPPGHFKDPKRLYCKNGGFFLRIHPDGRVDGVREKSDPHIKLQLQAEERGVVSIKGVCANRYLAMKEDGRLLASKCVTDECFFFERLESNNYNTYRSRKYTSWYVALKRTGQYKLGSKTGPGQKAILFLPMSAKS
Sequence of Follistatin (Homo sapiens) (P19883 whole entry, looked up): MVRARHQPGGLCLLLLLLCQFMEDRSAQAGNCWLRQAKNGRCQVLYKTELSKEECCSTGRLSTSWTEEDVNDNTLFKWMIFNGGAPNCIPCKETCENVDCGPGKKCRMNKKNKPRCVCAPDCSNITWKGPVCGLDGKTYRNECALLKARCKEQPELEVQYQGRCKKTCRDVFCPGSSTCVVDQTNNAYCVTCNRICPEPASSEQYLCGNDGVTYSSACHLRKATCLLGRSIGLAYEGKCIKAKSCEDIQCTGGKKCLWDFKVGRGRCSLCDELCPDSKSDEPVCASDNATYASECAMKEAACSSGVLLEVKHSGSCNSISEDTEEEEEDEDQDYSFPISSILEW
Sequence of Luciferin 4-monooxygenase (Photinus pyralis) (P08659 whole entry, looked up): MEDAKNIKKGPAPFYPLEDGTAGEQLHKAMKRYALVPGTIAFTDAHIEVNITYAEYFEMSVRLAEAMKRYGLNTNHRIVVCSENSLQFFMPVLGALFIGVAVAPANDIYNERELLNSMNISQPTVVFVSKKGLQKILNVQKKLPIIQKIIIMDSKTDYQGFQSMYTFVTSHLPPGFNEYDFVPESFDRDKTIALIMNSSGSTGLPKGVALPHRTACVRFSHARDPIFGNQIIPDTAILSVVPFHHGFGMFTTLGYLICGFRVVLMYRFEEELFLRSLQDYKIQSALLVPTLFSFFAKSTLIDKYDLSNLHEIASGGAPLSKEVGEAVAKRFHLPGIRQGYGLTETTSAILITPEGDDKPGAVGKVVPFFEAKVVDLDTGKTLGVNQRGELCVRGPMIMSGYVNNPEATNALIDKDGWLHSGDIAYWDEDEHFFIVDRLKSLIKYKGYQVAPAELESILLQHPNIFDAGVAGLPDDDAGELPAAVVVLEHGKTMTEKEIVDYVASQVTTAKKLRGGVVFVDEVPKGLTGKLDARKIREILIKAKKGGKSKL
Sequence of Streptavidin (Streptomyces avidinii) (P22629 whole entry, looked up): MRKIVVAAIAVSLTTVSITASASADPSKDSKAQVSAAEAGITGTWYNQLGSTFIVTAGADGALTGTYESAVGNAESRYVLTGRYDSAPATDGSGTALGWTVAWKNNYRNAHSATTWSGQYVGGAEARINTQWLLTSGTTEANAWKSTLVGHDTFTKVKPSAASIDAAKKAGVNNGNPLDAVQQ
Sequence of Torsin-1A (Homo sapiens) (O14656 whole entry, looked up): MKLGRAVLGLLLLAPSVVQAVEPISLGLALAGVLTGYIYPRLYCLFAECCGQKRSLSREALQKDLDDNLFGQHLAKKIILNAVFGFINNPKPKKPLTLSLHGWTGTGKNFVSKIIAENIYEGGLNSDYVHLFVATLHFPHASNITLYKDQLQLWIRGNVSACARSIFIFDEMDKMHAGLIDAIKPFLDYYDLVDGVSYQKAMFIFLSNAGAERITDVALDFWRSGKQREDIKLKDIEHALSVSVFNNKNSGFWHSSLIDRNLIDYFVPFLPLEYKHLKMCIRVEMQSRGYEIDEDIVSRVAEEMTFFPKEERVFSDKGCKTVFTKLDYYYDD

Take `COc1ccc([Si](C)(C)[C@H]2[C@H](CC(=O)N3CCC[C@H]3CO)O[C@@]3(C(=O)N(Cc4cccc(N5CCC5=O)c4)c4ccccc43)[C@@H]2C)cc1`: the composite z-score was 0.744 in test [1]; 1.24 in test [2]; 0.474 in test [3]; 0.734 in test [4]; 1.36 in test [5]; 1.55 in test [6]. The composite z-score in the test on Lefty1 was 1.38; in [8], 0.532; in [10], 0.749; in [15], 0.0783; in test [16] it was -0.0132; with Torsin-1A (Homo sapiens) [17], 0.633. Moreover, the figures for the composite z-score (with Torsin-1A (Homo sapiens) [18]; in test [19]) were 0.594 and 1.49, respectively. Further, the z-score in [7] is 1.4; in test [9] it was -0.493 (inactive); in test [11], -3.02 (inactive); in [12], 0.596 (inactive); in test [13], 1.66 (inactive); in test [14] it was -1.2 (inactive).
In the case of `Oc1ccc2cc[n+](Cc3cccc(OC(F)(F)F)c3)cc2c1`, the composite z-score in test [1] was 0.644; in test [2] it was 0.0093; in test [3], 0.295; in test [4] it was -0.0505; in test [5] it was 1.33; in test [6], 1.51. Also, the composite z-score was 1.38 with Lefty1; -0.0259 in test [8]; 0.112 in test [10]; 0.1 in test [15]; -0.255 in test [16]; 0.0193 in the test with Torsin-1A (Homo sapiens) [17]. Besides, the composite z-score in the test with Torsin-1A (Homo sapiens) [18] is -0.527; in test [19] it was 1.89. The z-score in test [7] is 0.579; in test [9], -0.256 (inactive); in test [11], 0.202 (inactive); in [12], -0.452 (inactive); in test [13], -0.0243 (inactive); in test [14], -0.668 (inactive).
On to `O=C1[C@H]2C=C(Br)[C@H](C[C@@H]2OCCOCCO)[C@@]12CO2`, for which the composite z-score in [1] was 0.141; in test [2] it was 0.314; in test [3], -0.0415; in [4] it was 0.138; in test [5], -0.864; in [6], 0.179. Moreover, the composite z-score with Lefty1 is 0.199; in test [8], -0.0695; in test [10] it was 0.268; in test [15], 0.138; in [16], -0.118; with Torsin-1A (Homo sapiens) [17] it was -0.428. Moreover, the composite z-score with Torsin-1A (Homo sapiens) [18] is -0.385; in test [19], 0.0806. Further, the z-score was -0.271 in [7]; 0.582 (inactive) in test [9]; 0.808 (inactive) in test [11]; 0.199 (inactive) in test [12]; -1.23 (inactive) in [13]; 1.6 (inactive) in test [14].
On to `CC1CC/C=C\[C@H]2OC34C=CCN(Cn5nnc6ccccc65)C(=O)[C@H]3N(CCCO)C(=O)[C@@H]4C2C(=O)O1` (stereo not given in full), for which the composite z-score in [1] was 0.239; in test [2], -0.326; in [3] it was -0.47; in test [4] it was -1.15; in test [5], -0.693; in [6] it was -1.03. Further, the composite z-score in the test with Lefty1 is -0.146; in [8], -1.09; in [10], -0.595; in test [15], -0.958; in [16], -0.157; with Torsin-1A (Homo sapiens) [17], -1.89. Moreover, the composite z-score with Torsin-1A (Homo sapiens) [18] was -1.33; in [19], 0.0837. Besides, the z-score in test [7] is -0.198; in test [9], 0.885 (inactive); in [11], -0.382 (inactive); in test [12], -0.281 (inactive); in [13], -0.212 (inactive); in test [14], -0.759 (inactive).
With `Cc1ccc(N2C(=O)c3ccccc3[C@@H](C(=O)NCC(C)C)[C@@H]2c2ccc(CO)cc2)nc1`, the composite z-score in [1] was 0.0133; in [2], -0.871; in test [3], -0.451; in test [4], -0.877; in test [5], -0.186; in [6], -0.246. In addition, the composite z-score in the test on Lefty1 was -0.609; in [8], -0.674; in test [10] it was -0.0957; in test [15], -1.45; in test [16] it was -0.231; with Torsin-1A (Homo sapiens) [17], -1.67. Besides, the composite z-score in the test with Torsin-1A (Homo sapiens) [18] is -1.47; in [19], -0.0902. Moreover, the z-score is 0.738 in test [7]; -0.663 (inactive) in test [9]; -0.308 (inactive) in test [11]; 0.504 (inactive) in test [12]; -0.295 (inactive) in test [13]; 0.892 (inactive) in [14].
